Reference: PubChem BioAssay (EPA / NIEHS)
Activity calls are given as the source filed them. How the source made its calls: active means hit-call score of the fitted dose curve at least 0.9, where 1 is the maximum; inactive means score below 0.9.

Assay: ATG_ISRE_CIS: Attagene CIS-FACTORIAL HepG2 Assay for human Interferon Regulatory Factor 1 (IRF1) binding to an Interferon-Stimulated Response Element (ISRE) (AID 2282948)
Settings: HepG2 ISRE cis-reporter (Attagene), mRNA transcription readout; actives raise or lower the signal
Method in brief: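 Multiplexed mRNA reporter readout in human liver HepG2 cells: cis-element-driven reporters transfected, compound added for 24 h, transcripts amplified, fluorescently labelled and sized by capillary electrophoresis; curve fitting bidirectional against DMSO.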

Row | Compound | outcome | AC50
1 | CCCCNC(=O)NS(=O)(=O)c1ccc(N)cc1 | inactive | –
2 | CCOC(=O)c1ccccc1OC | inactive | –
3 | CCCCCCCCCCN | inactive | –
4 | CC(C)(CO)[N+](=O)[O-] | inactive | –
5 | CC1(C)C(=O)N(Br)C(=O)N1Cl | inactive | –
6 | COc1ccc(O)cc1 | inactive | –
7 | CC(=O)Nc1ccc(CC(=O)O)cc1 | inactive | –
8 | CC(C)C1CCC(O)CC1 (centres undefined) | inactive | –
9 | C=C(C)C(=O)O | inactive | –
10 | CCCCCNCCCCC | inactive | –
11 | COc1cc(C=O)ccc1OC(=O)C(C)C | inactive | –
12 | O=C[C@H](O)[C@H](O)[C@H](O)CO | inactive | –
13 | CCCCOCCOCCOCCOCCO | inactive | –
14 | C=C[Si](OCC)(OCC)OCC | inactive | –
15 | CCCCCCOC(=O)CCCCC | inactive | –
16 | COC(C)CCO (centres undefined) | inactive | –
17 | OCCOc1cccc(OCCO)c1 | inactive | –
18 | C=C(C)[C@@H]1CC[C@@H](C)C[C@@H]1O | inactive | –
19 | CCCCCCCCCCCCN(CCCCCCCCCCCC)CCCCCCCCCCCC | inactive | –

Row | Compound | outcome | AC50
20 | Cc1ccc(C(C)C)cc1O | inactive | –
21 | CC(=O)[O][Al][O]C(C)=O | inactive | –
22 | CCCCCCCCCCCCCCCC(=O)O | inactive | –
23 | CC(=O)c1c(C)cc(C(C)(C)C)cc1C | inactive | –
24 | CCCCCCCCCCCCCCCC(=O)OC[C@H](O)[C@H]1OC(=O)C(O)=C1O | inactive | –
25 | C=C(C)C(=O)O[C@H]1C[C@@H]2CC[C@@]1(C)C2(C)C | inactive | –
26 | CCCCCOC(=O)CCC | inactive | –
27 | Nc1nc2ccc([N+](=O)[O-])cc2s1 | – | 77.4 µM (active)
28 | CCCCCCCCCCCCCOS(=O)(=O)O | inactive | –
29 | CCCCN | inactive | –
30 | CC(C)=CCO | inactive | –
31 | NCCCCCCN | inactive | –
32 | C=C(C)C(=O)Nc1ccc(Cl)c(Cl)c1 | inactive | –
33 | O=S(=O)(O)NC1CCCCC1 | inactive | –
34 | CC(C)C(C)(C)C(C)(C)C(C)(C)S | inactive | –
35 | C=C(C)C1CCC(C)CC1O (centres undefined) | inactive | –
36 | CC(C)[C@@H]1CC[C@@H](C)CC1=O | inactive | –
37 | CCCCCC(CO)CCC (centres undefined) | inactive | –
38 | O=c1[nH]c(=O)n([C@H]2CCCO2)cc1F | inactive | –

Assay: ATG_M_32_CIS: Attagene CIS-FACTORIAL HepG2 Assay for M32 Transcription Factor (Internal Marker) (AID 2282949);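 further: background control marker of the multiplexed CIS panel rather than a real target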
Settings: HepG2 Attagene cis-factorial M32 reporter, mRNA; actives raise or lower the signal
Method in brief: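 Using DMSO as baseline, bidirectional curve fits were applied to reporter mRNA signals. These came from transiently transfected HepG2 cells exposed for 24 h, with RNA analysed by RT-PCR, FAM primer extension, HpaI digestion and CE.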

Row | Compound | outcome
39 | CCCCNC(=O)NS(=O)(=O)c1ccc(N)cc1 | inactive
40 | CCOC(=O)c1ccccc1OC | inactive
41 | CCCCCCCCCCN | inactive
42 | CC(C)(CO)[N+](=O)[O-] | inactive
43 | CC1(C)C(=O)N(Br)C(=O)N1Cl | inactive
44 | COc1ccc(O)cc1 | inactive
45 | CC(=O)Nc1ccc(CC(=O)O)cc1 | inactive
46 | CC(C)C1CCC(O)CC1 (centres undefined) | inactive
47 | C=C(C)C(=O)O | inactive
48 | CCCCCNCCCCC | inactive
49 | COc1cc(C=O)ccc1OC(=O)C(C)C | inactive
50 | O=C[C@H](O)[C@H](O)[C@H](O)CO | inactive
51 | CCCCOCCOCCOCCOCCO | inactive
52 | C=C[Si](OCC)(OCC)OCC | inactive
53 | CCCCCCOC(=O)CCCCC | inactive
54 | COC(C)CCO (centres undefined) | inactive
55 | OCCOc1cccc(OCCO)c1 | inactive
56 | C=C(C)[C@@H]1CC[C@@H](C)C[C@@H]1O | inactive
57 | CCCCCCCCCCCCN(CCCCCCCCCCCC)CCCCCCCCCCCC | inactive

Row | Compound | outcome
58 | Cc1ccc(C(C)C)cc1O | inactive
59 | CC(=O)[O][Al][O]C(C)=O | inactive
60 | CCCCCCCCCCCCCCCC(=O)O | inactive
61 | CC(=O)c1c(C)cc(C(C)(C)C)cc1C | inactive
62 | CCCCCCCCCCCCCCCC(=O)OC[C@H](O)[C@H]1OC(=O)C(O)=C1O | inactive
63 | C=C(C)C(=O)O[C@H]1C[C@@H]2CC[C@@]1(C)C2(C)C | inactive
64 | CCCCCOC(=O)CCC | inactive
65 | Nc1nc2ccc([N+](=O)[O-])cc2s1 | inactive
66 | CCCCCCCCCCCCCOS(=O)(=O)O | inactive
67 | CCCCN | inactive
68 | CC(C)=CCO | inactive
69 | NCCCCCCN | inactive
70 | C=C(C)C(=O)Nc1ccc(Cl)c(Cl)c1 | inactive
71 | O=S(=O)(O)NC1CCCCC1 | inactive
72 | CC(C)C(C)(C)C(C)(C)C(C)(C)S | inactive
73 | C=C(C)C1CCC(C)CC1O (centres undefined) | inactive
74 | CC(C)[C@@H]1CC[C@@H](C)CC1=O | inactive
75 | CCCCCC(CO)CCC (centres undefined) | inactive
76 | O=c1[nH]c(=O)n([C@H]2CCCO2)cc1F | inactive

Assay: ATG_M_06_CIS: Attagene CIS-FACTORIAL HepG2 Assay for M06 Transcription Factor (Internal Marker) (AID 2282950)
Settings: HepG2 Attagene CIS-FACTORIAL M06 internal marker reporter; actives raise or lower the signal
Method in brief: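 Internal background marker within multiplexed cis-reporter HepG2 system. Cells transiently transfected, dosed 24 h; reporter mRNA measured by RT-PCR, HpaI digestion and capillary electrophoresis. Bidirectional fit relative to DMSO.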

Row | Compound | outcome
77 | CCCCNC(=O)NS(=O)(=O)c1ccc(N)cc1 | inactive
78 | CCOC(=O)c1ccccc1OC | inactive
79 | CCCCCCCCCCN | inactive
80 | CC(C)(CO)[N+](=O)[O-] | inactive
81 | CC1(C)C(=O)N(Br)C(=O)N1Cl | inactive
82 | COc1ccc(O)cc1 | inactive
83 | CC(=O)Nc1ccc(CC(=O)O)cc1 | inactive
84 | CC(C)C1CCC(O)CC1 (centres undefined) | inactive
85 | C=C(C)C(=O)O | inactive
86 | CCCCCNCCCCC | inactive
87 | COc1cc(C=O)ccc1OC(=O)C(C)C | inactive
88 | O=C[C@H](O)[C@H](O)[C@H](O)CO | inactive
89 | CCCCOCCOCCOCCOCCO | inactive
90 | C=C[Si](OCC)(OCC)OCC | inactive
91 | CCCCCCOC(=O)CCCCC | inactive
92 | COC(C)CCO (centres undefined) | inactive
93 | OCCOc1cccc(OCCO)c1 | inactive
94 | C=C(C)[C@@H]1CC[C@@H](C)C[C@@H]1O | inactive
95 | CCCCCCCCCCCCN(CCCCCCCCCCCC)CCCCCCCCCCCC | inactive

Row | Compound | outcome
96 | Cc1ccc(C(C)C)cc1O | inactive
97 | CC(=O)[O][Al][O]C(C)=O | inactive
98 | CCCCCCCCCCCCCCCC(=O)O | inactive
99 | CC(=O)c1c(C)cc(C(C)(C)C)cc1C | inactive
100 | CCCCCCCCCCCCCCCC(=O)OC[C@H](O)[C@H]1OC(=O)C(O)=C1O | inactive
101 | C=C(C)C(=O)O[C@H]1C[C@@H]2CC[C@@]1(C)C2(C)C | inactive
102 | CCCCCOC(=O)CCC | inactive
103 | Nc1nc2ccc([N+](=O)[O-])cc2s1 | inactive
104 | CCCCCCCCCCCCCOS(=O)(=O)O | inactive
105 | CCCCN | inactive
106 | CC(C)=CCO | inactive
107 | NCCCCCCN | inactive
108 | C=C(C)C(=O)Nc1ccc(Cl)c(Cl)c1 | inactive
109 | O=S(=O)(O)NC1CCCCC1 | inactive
110 | CC(C)C(C)(C)C(C)(C)C(C)(C)S | inactive
111 | C=C(C)C1CCC(C)CC1O (centres undefined) | inactive
112 | CC(C)[C@@H]1CC[C@@H](C)CC1=O | inactive
113 | CCCCCC(CO)CCC (centres undefined) | inactive
114 | O=c1[nH]c(=O)n([C@H]2CCCO2)cc1F | inactive
